Measurements published in PubChem BioAssay AID651965 (National Center for Advancing Translational Sciences (NCATS), 2013).
Among all 340,000 compounds or so, about 6,400 (1.9%) were called active. Where a call stands in place of a potency, no number is given. About 4% were inconclusive and are not listed. The sample holds actives, similar compounds and a random draw of the others, so the mix is not that of the screen. Calls come from the whole dose curve; as a rule, active = well fitted falling curve with a large enough effect; inconclusive = small, poorly fitted or top-dose-only effect; inactive = no such curve, though single readings can be large or run the other way.

Biological target: ATP-dependent Clp protease proteolytic subunit (Bacillus subtilis (strain 168)) (UniProt P80244)
Sequence (P80244 whole entry, looked up): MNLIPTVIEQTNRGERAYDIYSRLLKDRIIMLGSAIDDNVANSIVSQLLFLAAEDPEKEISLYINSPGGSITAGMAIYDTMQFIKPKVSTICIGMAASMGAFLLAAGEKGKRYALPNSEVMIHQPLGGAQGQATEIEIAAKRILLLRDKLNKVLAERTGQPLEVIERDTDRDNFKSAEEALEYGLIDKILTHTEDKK
Assay: qHTS Assay for Activators of ClpP; note: the source files actives as falling curves though it sought activators and does not explain the sign; nearly all actives have a fitted effect of over 65% in size
Conditions: purified B. subtilis ClpP, FRET peptide cleavage, 20 min; series mostly up to 57.5 µM
In short: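 Buffer: 100 mM Tris/HCl pH8, 100 mM KCl, 0.05% low protease BSA, 2.5% glycerol, 0.01% Tween-20. ClpP 10 microg/mL final; 20 min RT; delta FRET normalized to ADEP and DMSO controls.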
Potency is the fitted concentration of half-maximal effect.

Structure (SMILES) | Potency
CC(C)NC(=O)C1(C)CCCCCN1C(=O)c1ccc(-c2ccccc2)cc1 (stereo not drawn) | inactive
CC(C)(C)OC(=O)N(Cc1ccccc1)Cc1ccc(OCc2cccc(NC(=O)c3ccccc3)c2)cc1 | inactive
CCOC(=O)C1Cn2c(nc3c(c2=O)C(C)(CC)Cc2ccccc2-3)S1 (stereo not drawn) | 28.2 µM (active)
CCc1nnc(NC(=O)CCN(c2ccc(C)cc2)S(=O)(=O)c2ccccc2)s1 | inactive
Cc1c(CCO)sc[n+]1CC(=O)c1ccc2ccccc2c1 | inactive
Cc1ccc(Cn2c(C)c3cnn(CC(=O)NCCN4CCOCC4)c(=O)c3c2C)cc1 | inactive
CCOc1cc(-c2nc3cc(C)ccn3c2NCC2CCCO2)ccc1O (stereo not drawn) | 28.2 µM (active)
CCOC(=O)C1=CC[C@@H](c2ccccc2)N(S(=O)(=O)c2ccc(C)cc2)[C@H]1c1cccc(OC)c1 | inactive
NCCCCC(C(=O)O)N(C(=O)OCc1ccccc1)C(=O)OCc1ccccc1 (stereo not drawn) | inactive
CC[C@@H]1CC2=C(C(=O)OC(C)(C)O2)[C@@H](CC)O1 | inactive
CN1CCN(c2oc(-c3ccc(COc4ccc(Cl)cc4)o3)nc2C#N)CC1 | 35.5 µM (active)
CN1CCc2c(sc3c2c(NCc2ccco2)nc2nnnn23)C1 | 17.8 µM (active)
CCCNC(=O)C1(C)CCN(C(=O)c2ccccc2OC(F)(F)F)C1 (stereo not drawn) | inactive
C=CCc1c(C)nc2cc(-c3ccccc3)[nH]n2c1=O | inactive
COc1ccc(C(C(=O)NCc2ccccc2)n2c(=O)c(-c3ccccc3)nc3ccccc32)cc1 (stereo not drawn) | 28.2 µM (active)
CC1CC(C)CN(c2oc(-c3ccc(OCc4ccc(Cl)cc4)cc3)nc2C#N)C1 (stereo not drawn) | inactive
O=C(NCc1ccc2c(c1)OCO2)c1cc(F)c(F)cc1Cl | inactive
CN(C)c1ccc(-c2nnc(-c3cccnc3)o2)cc1 | inactive
CCCCCn1nnnc1C1c2ccccc2C(=O)N1Cc1ccco1 (stereo not drawn) | inactive
N#Cc1cccc(NC(=O)c2cc(C3CCCCN3C(=O)CCc3ccccc3)on2)c1 (stereo not drawn) | inactive
O=C(NCc1cccnc1)c1ccc2nc([C@@H]3O[C@H](CO)[C@H](O)[C@H](O)[C@H]3O)[nH]c2c1 | inactive
COc1cccc(NC(=O)Nc2ccc(F)cc2)c1 | inactive
CC(=O)Nc1cc(C(=O)NCc2ccc(F)cc2Cl)ccc1Sc1ccc(Cl)cc1 | inactive
CCOc1ccc(NC(=O)c2c(NC(=O)Cc3ccccc3)sc3c2CCCCC3)cc1 | inactive
NC1=CC(=O)C(=O)c2cccnc21 | inactive
COc1ccccc1/C=C/C1=NC(=C\N(C)C)/C(=O)O1 | 25.1 µM (active)
COc1ccc2oc(=O)c(C(=O)N3CCN(c4ccccc4F)CC3)cc2c1 | inactive
COC(=O)c1ccc(Sc2ccc(F)cc2)c(N)c1 | 28.2 µM (active)
